According to PubChem BioAssay:

Test system: Neuregulin-1 EGF-like domain
Test: binders of neuregulin-1 EGF-like domain, primary screen, biochemical, small-molecule microarray, 635 nm fluorescence (AID 1081);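 further: binding of the protein to compounds printed on small-molecule microarray slides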
Settings: small-molecule microarray binding, higher = more signal

Row | Structure (SMILES) | composite z-score
1 | CC(C)CON=C1[C@H]2CCn3c(=O)n(-c4ccccc4)c(=O)n3[C@H]2[C@H](O)[C@@H]2O[C@H]12 | 0.323
2 | O=C1C[C@@H](O)[C@@H](O)[C@@H]2[C@@H]3C(=O)N(c4cccc(Oc5ccccc5)c4)C(=O)[C@@H]3CC[C@@H]12 | 1.01
3 | CO[C@H]([C@@H](C)[C@H](OC)c1ccccc1)[C@H](C)[C@@H](OC)[C@H](C)C(C)=O | -0.944
4 | Cc1ccc(S[C@]2(C(=O)NCC(F)(F)F)CC(=O)N(Cc3ccccc3Cl)[C@@H]2c2ccc(CO)cc2I)cc1 | 1.21
5 | O=C1O[C@@H](c2ccccc2)[C@@H](c2ccccc2)N2[C@@H](c3ccc(O)cc3)[C@]3(C(=O)Nc4ccccc43)[C@@H](C(=O)O)[C@H]12 | 1.08
6 | COCCNC(=O)OCC1CCCC2(CC(OC(=O)NCCc3ccc(F)cc3)CC(CCC(=O)N[C@@H](C)C(=O)OC)O2)O1 (stereo partly specified) | 0.777
7 | CCCNC(=O)[C@@H]1c2ccccc2C(=O)N(c2ccc(C)cn2)[C@H]1c1ccc(CO)cc1 | 1.4
8 | CCOC(=O)[C@H](CC(C)C)NC(=O)CCC1CC(OC(=O)NCCc2ccc(F)cc2)CC2(CCCC(COC(=O)NCc3ccccc3)O2)O1 (stereo partly specified) | 1.28
9 | CCOC(=O)CCN1C(=O)[C@H]2[C@H]3[C@H](O)[C@H](O)CC(=O)[C@H]3CC[C@H]2C1=O | 0.518
10 | C=CCC(OC(C)=O)[C@@H]1[C@@H](N(Cc2cc3ccccc3o2)C(=O)Cc2ccc(F)cc2)c2cc(OCCCO)ccc2N1C(=O)Cc1ccc(OC)cc1 (stereo partly specified) | -0.707
11 | CCOC(=O)NN=C1C[C@@H](O)[C@@H](O)[C@@H]2[C@@H]3C(=O)N(C[C@@H]4CCCO4)C(=O)[C@@H]3CC[C@@H]12 | 0.69
